Measured values from PubChem BioAssay.

Target: Neurogenic locus notch homolog protein 2 (Homo sapiens) (UniProt Q04721)
Experiment: small molecules binding Notch2 protein – biochemical, small-molecule microarray, 635 nm fluorescence, stem cell growth factors, primary screen (AID 1073)
Settings: higher = more signal

Sequence of Neurogenic locus notch homolog protein 2 (Homo sapiens) (Q04721 whole entry, looked up): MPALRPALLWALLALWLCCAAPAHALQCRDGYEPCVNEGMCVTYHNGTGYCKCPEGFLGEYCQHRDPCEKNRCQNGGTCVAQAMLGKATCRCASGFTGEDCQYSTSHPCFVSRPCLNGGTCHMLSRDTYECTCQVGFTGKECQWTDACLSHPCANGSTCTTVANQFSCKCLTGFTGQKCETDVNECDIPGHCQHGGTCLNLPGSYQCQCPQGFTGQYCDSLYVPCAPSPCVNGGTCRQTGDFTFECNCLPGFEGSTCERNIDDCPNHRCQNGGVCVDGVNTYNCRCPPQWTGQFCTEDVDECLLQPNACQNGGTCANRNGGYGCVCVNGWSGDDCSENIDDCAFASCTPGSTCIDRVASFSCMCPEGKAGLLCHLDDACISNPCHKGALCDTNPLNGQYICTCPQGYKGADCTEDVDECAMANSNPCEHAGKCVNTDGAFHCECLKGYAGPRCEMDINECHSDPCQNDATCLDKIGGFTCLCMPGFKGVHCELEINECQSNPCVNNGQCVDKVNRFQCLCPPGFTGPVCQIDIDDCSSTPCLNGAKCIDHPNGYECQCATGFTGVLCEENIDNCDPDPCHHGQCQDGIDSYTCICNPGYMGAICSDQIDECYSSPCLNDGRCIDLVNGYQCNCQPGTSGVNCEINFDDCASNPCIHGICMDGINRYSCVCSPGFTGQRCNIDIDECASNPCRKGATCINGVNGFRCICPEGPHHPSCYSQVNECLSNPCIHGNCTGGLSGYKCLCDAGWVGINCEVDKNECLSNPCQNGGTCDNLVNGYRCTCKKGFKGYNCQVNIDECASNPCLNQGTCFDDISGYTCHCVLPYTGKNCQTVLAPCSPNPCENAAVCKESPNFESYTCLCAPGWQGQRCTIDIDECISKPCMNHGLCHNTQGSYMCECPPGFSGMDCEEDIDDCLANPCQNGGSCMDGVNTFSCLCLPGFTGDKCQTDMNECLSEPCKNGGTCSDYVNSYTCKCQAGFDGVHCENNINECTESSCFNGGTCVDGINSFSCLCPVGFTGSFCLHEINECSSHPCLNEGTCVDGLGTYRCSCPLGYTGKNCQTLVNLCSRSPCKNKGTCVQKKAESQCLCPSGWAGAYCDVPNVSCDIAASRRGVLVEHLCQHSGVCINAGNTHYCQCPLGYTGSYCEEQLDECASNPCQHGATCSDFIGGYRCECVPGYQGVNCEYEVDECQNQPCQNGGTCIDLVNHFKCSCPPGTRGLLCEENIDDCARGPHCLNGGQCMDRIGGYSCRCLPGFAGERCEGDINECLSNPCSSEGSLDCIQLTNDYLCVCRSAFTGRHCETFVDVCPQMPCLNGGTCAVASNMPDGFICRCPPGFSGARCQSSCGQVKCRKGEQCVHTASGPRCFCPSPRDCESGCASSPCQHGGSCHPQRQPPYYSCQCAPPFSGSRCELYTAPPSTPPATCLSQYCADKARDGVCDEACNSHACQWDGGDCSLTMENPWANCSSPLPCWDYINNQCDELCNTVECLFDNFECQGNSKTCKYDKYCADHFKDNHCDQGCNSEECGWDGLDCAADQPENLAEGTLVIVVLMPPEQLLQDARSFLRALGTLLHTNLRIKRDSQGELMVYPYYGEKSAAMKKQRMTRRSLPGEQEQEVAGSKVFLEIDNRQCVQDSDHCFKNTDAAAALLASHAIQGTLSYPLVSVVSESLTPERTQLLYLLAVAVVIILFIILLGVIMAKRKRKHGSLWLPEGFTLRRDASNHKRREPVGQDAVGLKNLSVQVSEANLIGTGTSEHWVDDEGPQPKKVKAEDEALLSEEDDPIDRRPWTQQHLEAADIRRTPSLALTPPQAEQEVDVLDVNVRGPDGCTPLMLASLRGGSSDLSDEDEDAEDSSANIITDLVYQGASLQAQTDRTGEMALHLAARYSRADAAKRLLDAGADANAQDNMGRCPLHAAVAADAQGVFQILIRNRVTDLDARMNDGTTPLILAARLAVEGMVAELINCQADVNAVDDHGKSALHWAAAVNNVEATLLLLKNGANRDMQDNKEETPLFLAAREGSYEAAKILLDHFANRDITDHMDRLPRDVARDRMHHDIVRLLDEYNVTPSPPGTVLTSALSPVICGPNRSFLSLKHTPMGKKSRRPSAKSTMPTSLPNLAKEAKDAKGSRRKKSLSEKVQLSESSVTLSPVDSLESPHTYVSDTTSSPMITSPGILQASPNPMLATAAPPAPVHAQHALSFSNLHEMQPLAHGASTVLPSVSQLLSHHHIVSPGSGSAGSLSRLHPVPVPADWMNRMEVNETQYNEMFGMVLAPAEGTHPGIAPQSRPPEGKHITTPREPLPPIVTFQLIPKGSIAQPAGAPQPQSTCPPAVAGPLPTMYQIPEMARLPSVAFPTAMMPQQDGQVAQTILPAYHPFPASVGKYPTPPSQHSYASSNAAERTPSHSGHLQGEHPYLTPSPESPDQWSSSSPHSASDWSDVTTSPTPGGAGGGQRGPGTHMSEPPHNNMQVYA

Question: For `O=C(O)C1=CC[C@H]2C(=O)N(c3ccccc3)C(=O)[C@@H]12`, which composite z-score is on record?
Answer: 1.58

Question: How did the composite z-score turn out when `C=CC[C@H](OC(=O)Nc1ccc(SC)cc1)c1ccc(O)c(F)c1` was run?
Answer: -1.19

Question: `COC(=O)C1(CC(C)C)C=C2C(=C(C)C(=O)C2C)CN1` (configuration not stated) was tested. Which composite z-score did it give?
Answer: 0.28

Question: For `[N-]=[N+]=NCc1ccccc1C[C@]1(C(=O)N2CCCCC2)COC(c2ccc(OCCCO)cc2)=N1`, which composite z-score is on record?
Answer: 0.207

Question: How did the composite z-score turn out when `C=C[C@H](C)[C@@H](OC(=O)Nc1ccc(SC)cc1)c1ccc(OCCO)cc1` was run?
Answer: -0.421

Question: How did the composite z-score turn out when `COC(=O)Cn1c(C(=O)N(C)C)cc2c1C[C@H]1CN(C(=O)c3ccccc3)[C@@](Cc3ccccc3)(C(=O)OC)[C@@H]21` was run?
Answer: 1.47

Question: How did the composite z-score turn out when `O=C1c2ccccc2[C@](Cc2ccccc2I)(C(=O)NCCN2CCOCC2)[C@H](c2ccc(CO)cc2)N1Cc1ccccc1C(F)(F)F` was run?
Answer: 0.614

Question: For `Cc1ccc(S[C@]2(C(=O)NCCN3CCOCC3)CC(=O)N(C(C)C)[C@@H]2c2ccc(CO)cc2I)cc1`, which composite z-score is on record?
Answer: -0.521

Question: For `C=C(CCCC)C(=O)CC[C@H](OC(=O)c1ccccc1-c1ccccc1C(=O)O)c1cccc(OCCO)c1`, which composite z-score is on record?
Answer: -1.37

Question: For `[N-]=[N+]=Nc1ccccc1C[C@@]1(C(=O)NCc2ccccc2)N=C(c2ccc(OCCCO)cc2)O[C@@H]1c1ccccc1`, which composite z-score is on record?
Answer: 1.46

Question: How did the composite z-score turn out when `C=CCNC(=O)[C@@H]1[C@H]2C(=O)O[C@H](c3ccccc3)[C@H](c3ccccc3)N2[C@H](c2ccc(OCCO)cc2)[C@@]12C(=O)Nc1ccc(C#CC3=CCCCC3)cc12` was run?
Answer: 1.02

Question: Which composite z-score does the source give for `CC(C)C[C@@H]1NC(=O)[C@H]2C[C@@H](C(=O)O)[C@@H](c3cccc(OCCO)c3)N2C1=O` here?
Answer: -0.26
